Measured values: PubChem BioAssay (NCI)
About 83,000 compounds went through this panel and 20% of them were active in at least one assay; those are over-represented in the sample as a whole.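 In brief: 96-well plates, 48 h treatment, single concentration, percent growth endpoint.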 The source made the active and inactive calls.

Tested on: EKVX NSCLC
Assay: NCI-60 one-dose screen, 48 h (100 = growth as untreated, 0 = no growth, -100 = all killed)
Details: 10 µM unless noted
Protocol: Growth inhibition of the EKVX human Non-Small Cell Lung tumor cell line is measured as a screen for anti-cancer activity. Cells are grown in 96 well plates and exposed to the test compound for 48 hours. Compounds are tested at a single concentration, which is 10^-5 M for most compounds. The reported endpoint is percent growth (GI% or GIPRCNT), where numbers from 0 - 100% represent growth inhibition, and numbers from -100% - 0 represent cell death. For example, a value of 40 represents 60% growth inhibition. A value of 0 means no net growth occurred over the course of the experiment. A value of -40 indicates 40% of cells at the beginning of the experiment died by the end of the experiment. A value of -100 means all cells are dead at the end of the experiment.
NCI-60 Human Tumor Cell Lines Screen was performed using the standard one-dose NCI protocol, which is described in more detail at https://dtp.cancer.gov/discovery_development/nci-60/default.htm.
Compounds with GIPRCNT values below 10 were considered active. Activity score was based on GIPRCNT using the following formula: […]
Score is 0 for GIPRCNT values of 100 or above, 50 for GIPRCNT values of 0, and 100 for GIPRCNT values of -100.

SMILES | growth
C[C@H]1[C@H](C)CC[C@]2(CO)CC[C@]3(C)C(=CC[C@@H]4[C@@]5(C)Cc6c([nH]c7ccccc67)C(C)(C)[C@@H]5CC[C@]43C)[C@H]12 | 75.5% (inactive)
O=C(N/N=C/c1ccncc1)c1ccccc1Nc1cccc(C(F)(F)F)c1 | 91.7% (inactive)
COc1ccc(NC(=O)c2sc3nc(C)c(C(O)c4ccc(OC)cc4)cc3c2N)cc1 (stereo not given) | 47.9% (inactive)
NC(=O)CN1CCN(c2ccccc2Cl)CC1 | 108% (inactive)
C[C@@H]1CN(Cc2ccc(/C=C/c3n[nH]c4ccc5nc(-c6cn[nH]c6C(F)(F)F)c6c(c5c34)CCCC6)cc2)C[C@H](C)O1 | 32.4% (inactive)
Cc1ccccc1-c1cc(Cc2ccc(F)cc2)c(=O)[nH]n1 | 81.8% (inactive)
COc1ccc(NC(=O)c2sc3nc(C)c(C(=O)CCc4cccc(OC)c4)cc3c2N)cc1 | 82.8% (inactive)
COc1ccc(-c2nc(SC(C)C)nc(NNC(N)=O)c2C#N)cc1 | 99.2% (inactive)
COc1nccnn1 | 107% (inactive)
C(=N\Nc1ncc(-c2cc3cc4c(cc3o2)OCO4)s1)/c1c[nH]c2ccccc12 | 5.32% (active)
Cc1ccc(-c2csc(/N=C3\C(=O)Nc4ccccc43)n2)cc1 | 33.6% (inactive)
CCCCCCNC(=O)Oc1ccc(/C(=C(/CC)Cc2ccccc2)c2ccc(OCCN(CC)CC)cc2)cc1 | 81% (inactive)
Cc1ccc(C(c2c(O)c3cc(Br)ccc3[nH]c2=O)c2c(O)c3cc(Br)ccc3[nH]c2=O)cc1 | 71.2% (inactive)
O=C(Nc1ccc(F)cc1)c1c(NC(=O)C(F)(F)F)sc2c1CCCCC2 | -2.06% (active)
O=C(Cc1ccc(/C=C/C(=O)c2ncc[nH]2)cc1)Nc1ccc(C(F)(F)F)cc1 | 71.8% (inactive)
N/C(=N\N=C\c1cc2ccccc2s1)N/N=C/c1cc2ccccc2s1 | 95.6% (inactive)
COc1ccc(C2CC(c3cccc(Nc4ccncc4)c3)=NN2c2ccccc2)cc1 (stereo not given) | 87.2% (inactive)
Cn1ncc2c(Nc3ccccc3Cl)nc(Cl)nc21 | 89.8% (inactive)
CC(C)[N+](C)(CCOC(COc1ccccc1)COc1ccccc1)C(C)C | 79.1% (inactive)
CC1=CC2(C)/C=C(C)/C=C\CC(O)/C=C3/C=CC(=C4C(=O)OC2(CC1C)C4=O)OC3 (stereo not given) | 34.8% (inactive)

SMILES | growth
Cn1c(COC(=O)NCCc2ccccn2)nc2c(N3CCOCC3)nc(Cl)nc21 | 14.9% (inactive)
O=S(=O)(c1ccccc1)N1CCCc2ccccc21 | 101% (inactive)
C=C(C)[C@@H]1CC[C@]2(CO)CC[C@]3(C)[C@H](CC[C@@H]4[C@@]5(C)CCCNC(C)(C)[C@@H]5CC[C@]43C)[C@@H]12 | 63.3% (inactive)
Fc1ccc(-n2cc(COc3ncnc4sc5c(c34)CCCC5)nn2)cc1Cl | 94.1% (inactive)
CC(=O)c1c[nH]c2ccc(-c3ccnc(Nc4ccc(NC(=O)C5CCCC5)c(CN5CCOCC5)c4)n3)cc12 | -47.3% (active)
CCCc1cc2c(cc1Br)OCO2 | 94.4% (inactive)
O=C(Nc1sc2c(c1C(=O)O)CCCC2)c1cccc(C(F)(F)F)c1 | 93.7% (inactive)
COc1cc2nc(-c3ccc(C(F)(F)F)cc3)cc(OCCCN3CCC(O)CC3)c2cc1OC | 59.8% (inactive)
N#CSCC1CC(O)(c2ccccc2)C(c2ccccc2)C(c2ccc(F)cc2)O1 (stereo not given) | 14% (inactive)
CC(=O)OCC(=O)C1(O)C(C)CC2C3C=C(C)C4=Cc5c(cnn5-c5ccccc5)CC4(C)C3C(O)CC21C (stereo not given) | 27% (inactive)
COc1ccc(Nn2c(SCC(=O)Nc3nc(-c4ccc(Cl)cc4)cs3)nc(C)c2C)cc1 | 41.9% (inactive)
O=c1[nH]nc(-c2ccc(Br)cc2)cc1Cc1ccc(O)cc1 | 51.7% (inactive)
O=C(NCCc1ccccn1)OCc1nc2nc(Cl)nc(N3CCOCC3)c2[nH]1 | 72.4% (inactive)
COc1c(Cl)cc(Cl)c2ccc(C=C3C(=O)NC(=S)NC3=O)nc12 | 104% (inactive)
CCn1ccnc1C(=O)/C=C/c1ccc(CC(=O)Nc2ccc(F)cc2)cc1 | 55.2% (inactive)
CC(C)(C)CC(C)(C)Nc1c(-c2ccc(C(F)(F)F)cc2)nc2cnccn12 | 79.4% (inactive)
Cc1ccccc1C(c1ccccc1)c1ccccc1C | 96.3% (inactive)
CC(=O)NCCCS(=O)(=O)O | 98.6% (inactive)
CCc1c(Nc2ccc(C)cc2)[nH]c(N)nc1=S | 84.9% (inactive)
O=C(N/N=C/c1ccc(F)cc1)c1ccccc1Nc1cccc(C(F)(F)F)c1 | 102% (inactive)
